Screen size: about 48,000 compounds; about 13,000 (27%) showed an effect of 50% or more. Some of the results follow.
System: Wolbachia pipientis
Test: Anti-Wolbachia Cell-Based Screen
Format: functional
Parameters: scale not given: in the data most compounds retested in dose-response had high values
Settings: 5 µM

Compound	Percent Effect
CCN(CC)c1ccc2ccc(C(=O)N(CCOC)CCOC)cn12.O=C(O)C(F)(F)F	4.611%
CC1CCC(NS(=O)(=O)CC(=O)NCC2CCC2)CC1 (stereo not given)	101.5%
CC(=O)N1CC(=O)N(c2cnn(C)c2)CC12CCN(Cc1ccsc1)C2.O=C(O)C(F)(F)F.O=C(O)C(F)(F)F (stereo not given)	4.027%
Br.Cn1nccc1CN1CCOC(c2cccc(-c3cncnc3)n2)C1 (stereo not given)	91.95%
CC(=O)N1CCN(Cc2c(C)ccc3ccccc23)CC(O)C1 (stereo not given)	0.367%
C[C@@H]1CN(C(=O)C2(N3CCCCC3)Cc3ccccc3C2)C[C@H](C)O1	1.52%
COc1ccc(-c2noc(-c3ccc(N4CCC[C@H]4CO)nc3)n2)cc1	-7.045%
O=C1CN(C(=O)C2CCCCC2)CC(O)CN1Cc1ccc(Cl)cc1 (stereo not given)	110.4%
CN(Cc1ccc2nsnc2c1)CC1(O)CCNC1 (stereo not given)	4.818%
CC(=O)NC[C@]1(O)CCN(C(=O)c2ccc3c(c2)OCO3)C[C@H]1O	124.1%
O=C(CN1CCc2cncnc2C1)NC(c1ccccc1)C1CC1 (stereo not given)	5.851%
NC(=O)N1CCCC1COC(=O)c1ccc(F)cc1Br (stereo not given)	-14.4%
CCCn1nc(C)c(CNC(=O)c2snnc2C)c1C	-13.49%
O=C(c1cccc2c1OCO2)N1CCCC(n2ccnc2)C1 (stereo not given)	115.9%
Cc1cnc(N2CC[C@@H]3CN(Cc4ccncc4)CCO[C@@H]3C2)nc1.O=C(O)C(F)(F)F.O=C(O)C(F)(F)F	-11.53%
O=C(O)C(F)(F)F.O=S(=O)(C1CC1)N1CCCn2cnc(COc3cccnc3)c2C1	121.6%
Cc1ccc(CN2CCC3(CC2)CC(NC(=O)c2ccccn2)CO3)o1 (stereo not given)	-7.485%
O=C(c1ccc(Br)o1)N1CCCC(n2cncn2)C1 (stereo not given)	3.935%
COC(=O)c1ccc(CNC(C)c2ccc(S(C)(=O)=O)cc2)cc1 (stereo not given)	-2.189%
Cc1ccc(CN(C(=O)C(C)S(C)(=O)=O)C2CC2)cc1C (stereo not given)	-15.47%
CCn1cnnc1C1CCN(C(=O)c2cccc(N(C)C)c2)CC1	182%
Cc1nc(-c2cnn(C)c2)sc1C(=O)NCc1cccc(CN(C)C)c1	4.14%
CC(C)Cc1cc(NC(=O)c2ccc[nH]2)n(C)n1	5.511%
Cc1nc(CN2C(=O)CC[C@@H]3[C@H]2CCN3C2CCOCC2)cs1.O=C(O)C(F)(F)F	88.53%

Compound	Percent Effect
CCN1CCN(C(=O)C2CCCc3[nH]ncc32)CC1 (stereo not given)	-17.44%
Cc1cnccc1N1CCCN(C(=O)CCCS(N)(=O)=O)CC1	5.967%
CCc1cc(NCCc2cnccn2)n2nc(C)c(C)c2n1	-4.525%
O=C(c1cc[nH]n1)N(Cc1ccc(F)cc1)CC1CC1	-5.824%
Cc1ccc(CC(=O)N(C)CC2(O)CCN(c3ccccn3)C2)s1 (stereo not given)	-7.019%
COCCN1CCC(Cc2cncc(-c3ccc(C(=O)O)cc3)n2)CC1	112%
Cc1cc(F)ccc1CNCCn1cccn1	-2.042%
COCCC1(CNC(=O)NCC2CCC2)CCC1	-13.86%
COc1cccc(C(C(=O)O)N2CCCN(c3ccnc(C)c3)CC2)c1 (stereo not given)	11.66%
CN1CCN(c2cc(N3CCCC3CO)ncn2)Cc2ccccc21 (stereo not given)	10.62%
COCCn1cncc1CN1CCCC(C)(c2ccccc2)C1 (stereo not given)	-12.89%
CN(C)C(=O)CN1C[C@H]2CCN(C(=O)C3CCCO3)CC[C@H]2S1(=O)=O (stereo not given in full)	-8.272%
Cc1nc(CCCNC(=O)[C@H]2CNC[C@@H](C(=O)N3CCCC3)C2)sc1C	84.73%
CCc1nc(CN(C)C2CCN(CCS(C)(=O)=O)C2)no1 (stereo not given)	2.202%
Cc1ccc(CN2CCN(C(=O)C3CCC3)[C@@H]3CS(=O)(=O)C[C@@H]32)cc1C	4.312%
CC(c1ccc(-c2cnc(N)nc2)cc1)N1CCOCC1 (stereo not given)	42.28%
Cc1cc(OCC(=O)N2CCCC(c3ccn[nH]3)C2)no1 (stereo not given)	1.786%
CCN(Cc1c(F)cccc1F)C(=O)c1ccncc1O	-5.979%
Nc1ncc(-c2ccc(NC(=O)[C@@H]3CCCCN3)cc2)cn1	109.3%
O=C(NC(C(=O)Nc1cc[nH]n1)c1ccccc1)C1CCC1 (stereo not given)	-26.62%
CNc1nc2c(c(C(=O)N3CCCC3)n1)CN(Cc1ccco1)CC2	133.6%
COCC(c1cccc(C(F)(F)F)c1)N(C)C(=O)c1cc(C)n[nH]1 (stereo not given)	-9.299%
Cc1nn(C)c(C)c1CCC(=O)N1CCc2sccc2C1	7.197%
Cc1nc(C(=O)N2C[C@@H]3CN(S(C)(=O)=O)CCO[C@@H]3C2)cs1	-14.32%

Compound	Percent Effect
CC(=O)Nc1cnc(Oc2ccccc2F)nc1	-1.763%
CNC(=O)[C@H]1C[C@@H]2CN(Cc3cccc(C)c3)C[C@H]1O2.O=C(O)C(F)(F)F	116.6%
CN(C)C1(C(=O)NC2CCC(Oc3ccccc3C#N)CC2)CCC1 (stereo not given)	-18.62%
Cc1nc(C)n(CC2CN(CC(=O)Nc3nccs3)CCO2)n1 (stereo not given)	1.962%
CCOC(=O)c1n[nH]cc1CN1CCOC(Cc2ccc(F)cc2)C1 (stereo not given)	-1.908%
CN(Cc1cccnc1)C[C@H]1OC[C@@H]2CCN(c3ncccn3)C[C@@H]21	-26.32%
CCOC(=O)c1coc(N2CCC(N3CCC(O)CC3)CC2)n1	-0.9238%
Cc1nn(C)c(Cl)c1C1CCCN1Cc1ccccn1 (stereo not given)	85.99%
Cn1cc(Cl)c(CN2CCn3nc(C(=O)Nc4ccccc4)cc3C2)n1	-7.275%
Cc1cc(C[C@@H]2COC[C@@H]2NC(=O)CN2CCc3ccccc3C2)on1	-17.37%
O=C(NCCCOC1CCOC1)NC(C1CC1)C1CC1 (stereo not given)	-5.056%
COCCNc1c(-c2ccc(Cl)cc2)c(=O)c1=O	106.9%
O=C(O)c1ccc2[nH]cc(CN3CCCC3)c2c1	2.363%
CCN(CC)C(=O)[C@@H]1C[C@H](NC(=O)c2cccn2C(C)C)CN1C	0.9655%
CN(C)C(=O)[C@H]1C[C@H]2OCC[C@H]2N(Cc2ccc(F)cc2)C1.O=C(O)C(F)(F)F	-2.638%
Fc1ccc(OCC2CCCO2)c(NCc2cn3cccnc3n2)c1 (stereo not given)	-2.31%
CS(=O)(=O)CCOCCNc1ccc(C(F)(F)F)cc1C#N	-20.16%
CCS(=O)(=O)N1CCn2c(COCC3CCOCC3)cnc2C1C (stereo not given)	-1.918%
COc1ccccc1-c1nccnc1C1CCN(C(C)=O)CC1	137.3%
O=C(C1CC1)N1CCN(Cc2coc(-c3ccc(Cl)cc3)n2)CC1	3.08%
COc1ccccc1OCc1nc(C(C)C)no1	-14.46%
CCn1nc(C)c(CNC(=O)C2COc3ccccc3C2)c1C (stereo not given)	-10.56%
CC(=O)N1CCC2(CC1)CN(C(=O)[C@@H]1CSCN1)c1ccc(Cl)cc12.O=C(O)C(F)(F)F	102.4%
CCc1nc(CN(C)C(=O)C2CCC(=O)N(CC3CCCCC3)C2)no1 (stereo not given)	-15.94%

Compound	Percent Effect
CN(C)CCN1CC(C(=O)N2CCC(c3cc(=O)[nH]cn3)CC2)CC1=O (stereo not given)	11.42%
CN1CC[C@]2(CN(CC3CC3)C[C@H]2c2ccccc2)C1=O	103.2%
CC(C)(C)C(O)CCNC(=O)c1ccc(F)cc1Cl (stereo not given)	15.76%
CCCn1cc(Cl)c(C(=O)N2C[C@@H](O)[C@H](NC(C)=O)C2)n1	135.9%
Cc1cc(C(=O)N2CCCC2)ccc1NCC(=O)N1CCOCC1	96.96%
CCCN(C)CC1CCN(c2ncc(Br)cn2)C1 (stereo not given)	-2.862%
CCCC(=O)N1C[C@@H]2CCN(c3cnccn3)C[C@@H]2C1.O=C(O)C(F)(F)F	107.8%
CCn1c(CC2CCN(C(=O)C3CC(C(C)C)=NO3)CC2)nn(C)c1=O (stereo not given)	5.338%
CC(=O)NCCNc1nccc(CCC(F)(F)F)n1	-2.049%
CN1CCC(C(=O)N2CCC(c3ccc4c(N)n[nH]c4n3)CC2)CC1	104%
CC(C)c1nc(-c2cc(C(=O)NCCCO)c3ccccn23)cs1	-2.585%
O=C(O)C(F)(F)F.c1csc(CN2CCc3ncnc(C4CCOC4)c3CC2)c1 (stereo not given)	-9.496%
CN(C)CCNC(=O)c1cnc2c(c1)nc(-c1ccccc1Cl)n2C	-9.554%
Cc1ccccc1CNC(=O)N1CC[C@@H]2CN(C)S(=O)(=O)[C@@H]2CC1	-7.794%
Cc1ccc(=O)n(CC(=O)N2CCCC(c3nc(C)c(C)s3)C2)n1 (stereo not given)	-3.398%
Cc1ccc2cc(CNCCCN3CCOCC3)c(=O)[nH]c2c1	-6.489%
Cc1ccccc1CNc1ccc(S(N)(=O)=O)c(C(F)(F)F)c1	-19.7%
Cc1ccc(N2CCCC(NCc3ccc(C)s3)C2)nn1 (stereo not given)	102.5%
O=C(O)C(F)(F)F.O=S(=O)(C1CC1)N1CCO[C@@H]2CC(COCc3cccnc3)C[C@H]21 (stereo not given in full)	111.9%
COc1ccc(-n2cnnc2SCCC#N)cn1	-2.783%
N[C@H]1CN(C(=O)Cc2ccc(CO)cc2)C[C@@H]1C1CC1	-4.225%
CS(=O)(=O)N1CCC(C(=O)Nc2nnc(C(F)(F)F)[nH]2)CC1	11.43%
Cl.NC[C@H]1CC[C@H](c2c(C(N)=O)sc3ccccc32)CC1	138.4%

— ChEMBL document CHEMBL3988442, “University of Dundee, Small-Polar-MMV Screening Library” (2021)
